Read-out in test [1]: TIMP metallopeptidase inhibitor 2 (TIMP2), TIMP2 (gene 7077)
Nature of the test: BSK_KF3CT_TIMP2: BioMAP Diversity Plus: KF3CT Assay for TIMP metallopeptidase inhibitor 2 (TIMP2) Biomarker Activity (AID 2283071). The following applies: primary human keratinocytes with fibroblasts; actives raise or lower the signal. An outline of the steps: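 Chemicals were dosed onto human skin primary co-cultures of keratinocytes and foreskin fibroblasts, and TIMP-2 was measured by ELISA after 24 hours. Activity in either direction was fitted relative to DMSO.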

Read-out in test [2]: Transforming growth factor beta 1 (TGFb1), TGFB1 (gene 7040)
Description: BSK_KF3CT_TGFb1: BioMAP Diversity Plus: KF3CT Assay for Transforming growth factor beta 1 (TGFb1) Biomarker Activity (AID 2283072). The note with it: primary human keratinocytes with fibroblasts; actives raise or lower the signal. The essentials: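 KF3CT co-culture (keratinocytes + fibroblasts), 24 h exposure → TGF-b1 ELISA → bidirectional fit, DMSO = baseline. Parallel SRB total-protein staining (0.1% SRB, 10% TCA fixation, 560 nm) for cytotoxicity.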

Read-out in test [3]: C-C motif chemokine 2 (Homo sapiens) (UniProt P13500)
Nature of the test: BSK_KF3CT_MCP1: BioMAP Diversity Plus: KF3CT Assay for Monocyte Chemoattractant Protein 1 (MCP1/CCL2) Biomarker Activity (AID 2283073). The following applies: primary human keratinocytes with fibroblasts; actives raise or lower the signal. An outline of the steps: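 Human keratinocyte–foreskin fibroblast co-culture; MCP-1 measured by ELISA 24 h after dosing. Bidirectional fit vs DMSO; cytotoxicity tracked by SRB total protein in parallel cultures.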

Read-out in test [4]: Matrix Metallopeptidase 9 (MMP9), MMP9 (gene 4318)
Description: BSK_KF3CT_MMP9: BioMAP Diversity Plus: KF3CT Assay for Matrix Metallopeptidase 9 (MMP9) Biomarker Activity (AID 2283074).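 As to AC50: MMP9 protein level quantified by ELISA in the co-culture.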 The following applies: primary human keratinocytes with fibroblasts; actives raise or lower the signal. The essentials:
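Values come from bidirectional fitting relative to DMSO of MMP-9 levels, which were measured by ELISA. Measurements were taken 24 h after chemical dosing of a keratinocyte and foreskin fibroblast co-culture.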

Read-out in test [5]: urokinase plasminogen activator (uPA), PLAU (gene 5328)
Nature of the test: BSK_KF3CT_uPA: BioMAP Diversity Plus: KF3CT Assay for urokinase plasminogen activator (uPA) Biomarker Activity (AID 2283075). The following applies: primary human keratinocytes with fibroblasts; actives raise or lower the signal. The essentials: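 Values derive from bidirectional fitting against DMSO controls. Keratinocyte/foreskin fibroblast co-cultures received chemical; 24 h later uPA was detected by ELISA, with SRB total-protein staining in parallel wells for overt cytotoxicity.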

Read-out in test [6]: CD40, CD40 (gene 958)
Description: BSK_LPS_CD40: BioMAP Diversity Plus: LPS Assay for CD40 Biomarker Activity (AID 2283076). The note with it: primary human HUVEC with PBMC; actives raise or lower the signal. An outline of the steps:
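HUVEC plus PBMC co-culture stimulated with LPS; CD40 quantified by ELISA 24 h after compound dosing. Fitting was bidirectional relative to DMSO. SRB staining of parallel cultures flagged overt cytotoxicity.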

Read-out in test [7]: E-selectin (Homo sapiens) (UniProt P16581)
Description: BSK_LPS_Eselectin: BioMAP Diversity Plus: LPS Assay for Eselectin Biomarker Activity (AID 2283077). The following applies: primary human HUVEC with PBMC; actives raise or lower the signal. The essentials:
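Human umbilical vein endothelial cells co-cultured with PBMC under LPS stimulation; cell-surface E-selectin measured by ELISA 24 h after dosing. Change in either direction versus DMSO, with SRB total-protein staining in parallel cultures for cytotoxicity.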

Read-out in test [8]: Interleukin-8 (IL8), CXCL8 (gene 3576)
Description: BSK_LPS_IL8: BioMAP Diversity Plus: LPS Assay for Interleukin-8 (IL8) Biomarker Activity (AID 2283078). The following applies: primary human HUVEC with PBMC; actives raise or lower the signal. The essentials:
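Human umbilical vein endothelial cells co-cultured with PBMC, LPS-stimulated, exposed to compound for 24 h. IL-8 quantified by ELISA; fitted in both directions against DMSO, with SRB total-protein staining of parallel cultures for cytotoxicity.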

A short description of test [9]: BSK_LPS_SRB: Viability Assessment in the BioMAP Diversity Plus: LPS Assay (AID 2283079).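 Also: total protein by sulforhodamine B absorbance as a cytotoxicity measure; measured one day after compound addition; fitted in both directions against DMSO so loss or gain of signal counts.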 The note with it: primary human HUVEC with PBMC. The essentials: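 Co-culture of human umbilical vein endothelial cells and PBMC, read 24 h after dosing. Total protein by 0.1% SRB staining after 10% TCA fixation, absorbance at 560 nm; bidirectional fit against DMSO.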
Read-out in test [10]: Interleukin-1 alpha (IL1a), IL1A (gene 3552)
Nature of the test: BSK_LPS_IL1a: BioMAP Diversity Plus: LPS Assay for Interleukin-1 alpha (IL1a) Biomarker Activity (AID 2283080). The following applies: primary human HUVEC with PBMC; actives raise or lower the signal. An outline of the steps:
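Human umbilical vein endothelial cells co-cultured with PBMC and stimulated with LPS; IL-1a measured by ELISA 24 h after dosing. Bidirectional fitting against DMSO; cytotoxicity checked by SRB staining in parallel cultures.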

Read-out in test [11]: Monocyte Chemoattractant Protein-1 (MCP1), CCL2 (gene 6347)
Nature of the test: BSK_LPS_MCP1: BioMAP Diversity Plus: LPS Assay for Monocyte Chemoattractant Protein-1 (MCP1) Biomarker Activity (AID 2283081).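 As to AC50: secreted MCP-1 protein quantified by ELISA in culture supernatant.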 The following applies: primary human HUVEC with PBMC; actives raise or lower the signal. An outline of the steps:
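Human umbilical vein endothelial cells co-cultured with PBMC, LPS-stimulated; secreted MCP-1 measured by ELISA 24 h after compound addition. Bidirectional curve fitting against DMSO baseline; SRB total-protein staining in parallel cultures for cytotoxicity.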

Test [12] in a line: BSK_LPS_PGE2: BioMAP Diversity Plus: LPS Assay for Prostaglandin E2 (PGE2) Biomarker Activity (AID 2283082). The following applies: primary human HUVEC with PBMC; actives raise or lower the signal. An outline of the steps: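 Compounds were added to the LPS co-culture of endothelium and PBMC, and PGE2 was measured by ELISA after 24 h. Responses in either direction were fitted with DMSO as baseline.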

Read-out in test [13]: Tissue Factor, F3 (gene 2152)
Description: BSK_LPS_TissueFactor: BioMAP Diversity Plus: LPS Assay for Tissue Factor Biomarker Activity (AID 2283084). The following applies: primary human HUVEC with PBMC; actives raise or lower the signal. An outline of the steps: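 Human umbilical vein endothelial cells co-cultured with PBMC were dosed with compound. Cell-surface CD142 was measured by ELISA 24 h later. Activity was fitted bidirectionally against DMSO, with SRB total-protein staining in parallel cultures for cytotoxicity.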

Read-out in test [14]: Tumor necrosis factor (Homo sapiens) (UniProt P01375)
Nature of the test: BSK_LPS_TNFa: BioMAP Diversity Plus: LPS Assay for Tumour Necrosis Factor alpha (TNFa) Biomarker Activity (AID 2283085). The following applies: primary human HUVEC with PBMC; actives raise or lower the signal. The essentials: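 Cells (umbilical vein endothelium plus peripheral blood mononuclear cells) were dosed with chemical, incubated 24 h, then TNFa was quantified by ELISA; values derive from bidirectional fitting with DMSO as baseline.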

Read-out in the next test: CD38, CD38 (gene 952)
Description: BSK_SAg_CD38: BioMAP Diversity Plus: SAg Assay for CD38 Biomarker Activity (AID 2283087). The following applies: primary human HUVEC with PBMC; actives raise or lower the signal. An outline of the steps: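 CD38 quantified by ELISA (fluorescence) in a superantigen-activated endothelial cell–PBMC co-culture at 24 h post-dose. Activity fitted in both directions relative to DMSO; parallel SRB and Alamar Blue cytotoxicity read-outs.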

Read-out in test [15]: CD40, CD40 (gene 958)
Description: BSK_SAg_CD40: BioMAP Diversity Plus: SAg Assay for CD40 Biomarker Activity (AID 2283088). The following applies: primary human HUVEC with PBMC; actives raise or lower the signal. The essentials: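 HUVEC plus PBMC co-culture, superantigen-activated, with CD40 read by ELISA 24 h after dosing. Curves fitted in both directions against DMSO. Overt cytotoxicity checked by parallel SRB total-protein staining.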

Read-out in the next test: CD69, CD69 (gene 969)
Description: BSK_SAg_CD69: BioMAP Diversity Plus: SAg Assay for CD69 Biomarker Activity (AID 2283089). The following applies: primary human HUVEC with PBMC; actives raise or lower the signal. An outline of the steps:
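ELISA, fluorescence read-out: CD69 on human umbilical vein endothelial cell + PBMC co-culture, 24 h post-dosing. Gain or loss of signal fitted bidirectionally against DMSO baseline.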

Read-out in test [16]: Monocyte Chemoattractant Protein-1 (MCP1), CCL2 (gene 6347)
Nature of the test: BSK_SAg_MCP1: BioMAP Diversity Plus: SAg Assay for Monocyte Chemoattractant Protein-1 (MCP1) Biomarker Activity (AID 2283090). The following applies: primary human HUVEC with PBMC; actives raise or lower the signal. An outline of the steps: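 Values derive from bidirectional fitting of ELISA-measured MCP1 against DMSO controls. Readings were taken 24 h after dosing human vascular endothelial cells co-cultured with peripheral blood mononuclear cells under superantigen stimulation.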

Read-out in test [17]: Macrophage colony-stimulating factor (MCSF), CSF1 (gene 1435)
Description: BSK_LPS_MCSF: BioMAP Diversity Plus: LPS Assay for Macrophage colony-stimulating factor (MCSF) Biomarker Activity (AID 2283083). The following applies: primary human HUVEC with PBMC; actives raise or lower the signal. An outline of the steps:
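HUVEC–PBMC co-culture, M-CSF measured by ELISA 24 h after chemical dosing. Fitted in both directions relative to DMSO as negative control; overt cytotoxicity assessed by SRB total-protein staining in parallel cultures.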

Read-out in test [18]: Vascular cell adhesion molecule 1 (VCAM1), VCAM1 (gene 7412)
Description: BSK_LPS_VCAM1: BioMAP Diversity Plus: LPS Assay for Vascular cell adhesion molecule 1 (VCAM1) Biomarker Activity (AID 2283086). The following applies: primary human HUVEC with PBMC; actives raise or lower the signal. The essentials: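 Cells are dosed in an LPS-stimulated endothelial/mononuclear co-culture and, after 24 h, VCAM-1 is quantified by ELISA. Activity in either direction is fitted relative to the DMSO negative control.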

SMILES strings stand for the structures. Calls of active or inactive are those of the source. The calls were made as follows: active = hit-call score of the fitted dose curve at least 0.9, where 1 is the maximum; inactive = score below 0.9.

Sequence of E-selectin (Homo sapiens) (P16581 whole entry, looked up): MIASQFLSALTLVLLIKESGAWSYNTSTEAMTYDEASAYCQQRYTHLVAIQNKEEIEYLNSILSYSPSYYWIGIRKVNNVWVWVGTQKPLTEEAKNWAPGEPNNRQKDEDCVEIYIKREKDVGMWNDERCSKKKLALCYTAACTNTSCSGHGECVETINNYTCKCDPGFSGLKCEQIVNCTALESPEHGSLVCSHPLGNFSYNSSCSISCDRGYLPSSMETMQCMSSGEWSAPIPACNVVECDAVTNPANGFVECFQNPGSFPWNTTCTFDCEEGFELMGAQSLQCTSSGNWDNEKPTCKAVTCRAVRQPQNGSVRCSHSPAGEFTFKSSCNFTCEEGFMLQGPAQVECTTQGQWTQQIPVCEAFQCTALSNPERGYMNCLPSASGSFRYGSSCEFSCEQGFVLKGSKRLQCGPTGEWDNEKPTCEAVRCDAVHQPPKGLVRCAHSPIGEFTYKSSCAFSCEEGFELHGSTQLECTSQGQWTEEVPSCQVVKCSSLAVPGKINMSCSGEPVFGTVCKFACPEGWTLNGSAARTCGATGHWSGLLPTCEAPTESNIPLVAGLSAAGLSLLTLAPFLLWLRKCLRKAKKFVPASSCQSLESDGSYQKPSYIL
Sequence of Tumor necrosis factor (Homo sapiens) (P01375 whole entry, looked up): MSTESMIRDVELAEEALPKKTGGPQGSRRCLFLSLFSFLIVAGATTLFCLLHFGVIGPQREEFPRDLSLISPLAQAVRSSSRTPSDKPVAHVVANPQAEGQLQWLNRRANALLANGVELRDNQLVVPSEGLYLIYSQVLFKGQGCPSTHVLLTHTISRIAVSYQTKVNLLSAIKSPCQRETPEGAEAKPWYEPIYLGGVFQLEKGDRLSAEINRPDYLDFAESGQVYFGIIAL

Broadly, the AC50 is the concentration at which the activity in the assay is half-maximal. On to `CC(Cl)CN(C)C` (stereo not given), for which the outcome is “inactive” in test [1]; “inactive” in [2]; “inactive” in [3]; “inactive” in test [5]; “inactive” with CD40, CD40 (gene 958) [6]; “inactive” in test [7]. For the same molecule, the outcome in test [8], in test [9], in test [10], in [11], in test [12] and in test [13] was inactive. In addition, the outcome is “inactive” in test [14]; “inactive” in the test with CD38, CD38 (gene 952); “inactive” with CD40, CD40 (gene 958) [15]; “inactive” with CD69, CD69 (gene 969). The AC50 in test [4] was 0.0889 µM (active); in [16], 0.0162 µM (active).
`CCCCC(CC)COC(=O)c1c(Br)c(Br)c(Br)c(Br)c1C(=O)OCC(CC)CCCC` (stereo not given): the outcome in test [1] was “inactive”; in [2] it was “inactive”; in [3] it was “inactive”; in [4] it was “inactive”; in [5], “inactive”; in the test with CD40, CD40 (gene 958) [6], “inactive”. Further, the result in test [7], in test [8], in [9], in [10], in test [11] and in test [12] was inactive. The outcome in test [17] was “inactive”; in [14], “inactive”; in [18], “inactive”; with CD38, CD38 (gene 952) it was “inactive”; with CD40, CD40 (gene 958) [15], “inactive”; in the test with CD69, CD69 (gene 969), “inactive”.
Take `O=S1(=O)OCC2C(CO1)C1(Cl)C(Cl)=C(Cl)C2(Cl)C1(Cl)Cl` (stereo not given): the outcome in test [1] is “inactive”; in [3], “inactive”; in [4] it was “inactive”; in test [5], “inactive”; in the test with CD40, CD40 (gene 958) [6], “inactive”; in [7], “inactive”. For the same molecule, the result in test [8], in test [9], in test [10], in [17], in [14] and in test [18] was inactive. Moreover, the outcome in the test with CD38, CD38 (gene 952) was “inactive”; with CD40, CD40 (gene 958) [15], “inactive”; with CD69, CD69 (gene 969) it was “inactive”. For the same molecule, the concentration at half-maximal activity (AC50) in [2] is 35.6 µM (active); in test [11] it was 10.5 µM (active).
`COP(N)(=S)OC`: the outcome in test [1] was “inactive”; in test [2], “inactive”; in [3], “inactive”; in test [4] it was “inactive”; in test [5] it was “inactive”; with CD40, CD40 (gene 958) [6], “inactive”. Further, the outcome in test [7], in test [8], in [9], in test [10], in test [11] and in [17] was inactive. In addition, the outcome was “inactive” in [13]; “inactive” in test [14]; “inactive” with CD38, CD38 (gene 952); “inactive” with CD40, CD40 (gene 958) [15]; “inactive” in the test with CD69, CD69 (gene 969).
